Reference: ChEMBL document CHEMBL1961873, “Compounds: GSK PKIS; Assays: Nanosyn kinase panel” (2012)

Columns and labels:
[1] = molecular target: Casein kinase I isoform gamma-2 (Homo sapiens) (UniProt P78368); conditions: at 1 µM
[2] = molecular target: Casein kinase I isoform gamma-3 (Homo sapiens) (UniProt Q9Y6M4); conditions: at 0.1 µM
[3] = molecular target: Casein kinase I isoform gamma-3 (Homo sapiens) (UniProt Q9Y6M4); conditions: at 1 µM
[4] = molecular target: Cyclin-dependent kinase 1 (Homo sapiens) (UniProt P06493); conditions: at 0.1 µM
[5] = molecular target: Cyclin-dependent kinase 1 (Homo sapiens) (UniProt P06493); conditions: at 1 µM
[6] = molecular target: Cyclin-dependent kinase 2 (Homo sapiens) (UniProt P24941); conditions: at 0.1 µM
[7] = molecular target: Cyclin-dependent kinase 2 (Homo sapiens) (UniProt P24941); conditions: at 1 µM
[8] = molecular target: Cyclin-dependent kinase 2 (Homo sapiens) (UniProt P24941); conditions: at 0.1 µM; remark: listed apart in the source
[9] = molecular target: Cyclin-dependent kinase 2 (Homo sapiens) (UniProt P24941); conditions: at 1 µM; remark: listed apart in the source
[10] = molecular target: T1, CDK3/Cyclin E (Homo sapiens) (UniProt P24864+Q00526); conditions: at 0.1 µM
[11] = molecular target: T1, CDK3/Cyclin E (Homo sapiens); conditions: at 1 µM
[12] = molecular target: Cyclin-dependent kinase 4 (Homo sapiens) (UniProt P11802); conditions: at 0.1 µM
[13] = molecular target: Cyclin-dependent kinase 4 (Homo sapiens) (UniProt P11802); conditions: at 1 µM
[14] = molecular target: Cyclin-dependent kinase 5 (Homo sapiens) (UniProt Q00535); conditions: at 0.1 µM
[15] = molecular target: Cyclin-dependent kinase 5 (Homo sapiens) (UniProt Q00535); conditions: at 1 µM
[16] = molecular target: Cyclin-dependent kinase 6 (Homo sapiens) (UniProt Q00534); conditions: at 0.1 µM
[17] = molecular target: Cyclin-dependent kinase 6 (Homo sapiens) (UniProt Q00534); conditions: at 1 µM
[18] = molecular target: Dual specificity protein kinase CLK2 (Homo sapiens) (UniProt P49760); conditions: at 0.1 µM
[19] = molecular target: Dual specificity protein kinase CLK2 (Homo sapiens) (UniProt P49760); conditions: at 1 µM
[20] = molecular target: Dual specificity protein kinase CLK3 (Homo sapiens) (UniProt P49761); conditions: at 0.1 µM
Sequence of Dual specificity protein kinase CLK3 (Homo sapiens) (P49761 whole entry, looked up): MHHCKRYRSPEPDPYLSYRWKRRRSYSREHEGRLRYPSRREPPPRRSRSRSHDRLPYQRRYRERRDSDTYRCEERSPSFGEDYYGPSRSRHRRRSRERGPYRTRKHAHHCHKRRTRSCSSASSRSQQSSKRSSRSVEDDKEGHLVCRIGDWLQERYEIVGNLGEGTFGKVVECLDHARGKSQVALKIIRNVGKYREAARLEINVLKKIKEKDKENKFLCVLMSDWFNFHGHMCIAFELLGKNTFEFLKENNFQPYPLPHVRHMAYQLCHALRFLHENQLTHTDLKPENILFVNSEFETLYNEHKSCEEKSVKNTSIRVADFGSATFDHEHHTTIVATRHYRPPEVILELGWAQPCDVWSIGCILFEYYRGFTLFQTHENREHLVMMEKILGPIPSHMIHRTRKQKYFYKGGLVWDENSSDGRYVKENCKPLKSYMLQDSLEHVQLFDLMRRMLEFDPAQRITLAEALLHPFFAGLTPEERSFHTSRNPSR

Sequence of Casein kinase I isoform gamma-3 (Homo sapiens) (Q9Y6M4 whole entry, looked up, canonical isoform): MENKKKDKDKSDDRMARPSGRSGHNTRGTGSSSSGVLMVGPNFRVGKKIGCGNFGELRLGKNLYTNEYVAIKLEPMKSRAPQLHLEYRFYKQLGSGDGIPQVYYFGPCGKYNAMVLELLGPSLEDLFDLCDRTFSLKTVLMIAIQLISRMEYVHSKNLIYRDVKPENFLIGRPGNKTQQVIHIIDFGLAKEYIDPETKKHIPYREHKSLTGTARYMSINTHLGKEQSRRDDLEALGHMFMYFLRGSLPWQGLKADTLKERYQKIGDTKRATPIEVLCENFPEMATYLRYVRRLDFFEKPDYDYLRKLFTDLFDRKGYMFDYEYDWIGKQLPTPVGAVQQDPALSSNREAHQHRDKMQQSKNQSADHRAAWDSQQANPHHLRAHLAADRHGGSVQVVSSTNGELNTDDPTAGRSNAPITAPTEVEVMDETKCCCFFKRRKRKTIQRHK
Sequence of Dual specificity protein kinase CLK2 (Homo sapiens) (P49760 whole entry, looked up): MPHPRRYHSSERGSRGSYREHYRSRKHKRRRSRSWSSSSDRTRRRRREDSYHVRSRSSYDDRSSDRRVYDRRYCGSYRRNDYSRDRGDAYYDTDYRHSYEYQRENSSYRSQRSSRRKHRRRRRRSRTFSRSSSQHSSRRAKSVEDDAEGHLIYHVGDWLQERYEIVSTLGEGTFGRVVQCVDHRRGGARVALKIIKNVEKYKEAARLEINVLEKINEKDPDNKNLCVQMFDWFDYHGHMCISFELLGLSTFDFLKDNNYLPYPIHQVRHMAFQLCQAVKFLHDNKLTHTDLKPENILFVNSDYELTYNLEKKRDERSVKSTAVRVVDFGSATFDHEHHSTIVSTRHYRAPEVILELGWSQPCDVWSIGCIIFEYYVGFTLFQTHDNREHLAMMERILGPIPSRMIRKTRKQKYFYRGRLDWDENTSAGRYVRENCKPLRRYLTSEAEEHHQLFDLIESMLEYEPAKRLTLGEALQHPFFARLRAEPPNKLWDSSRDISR
Sequence of Cyclin-dependent kinase 6 (Homo sapiens) (Q00534 whole entry): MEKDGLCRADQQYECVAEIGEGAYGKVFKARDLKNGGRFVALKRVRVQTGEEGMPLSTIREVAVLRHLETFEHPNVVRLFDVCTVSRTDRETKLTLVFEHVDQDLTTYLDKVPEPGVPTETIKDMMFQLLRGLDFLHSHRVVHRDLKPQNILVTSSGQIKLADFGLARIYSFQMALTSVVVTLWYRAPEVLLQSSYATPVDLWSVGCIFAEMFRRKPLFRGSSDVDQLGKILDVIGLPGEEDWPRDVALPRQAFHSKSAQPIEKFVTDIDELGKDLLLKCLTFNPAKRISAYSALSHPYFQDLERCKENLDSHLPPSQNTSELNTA
Sequence of Cyclin-dependent kinase 5 (Homo sapiens) (Q00535 whole entry, looked up): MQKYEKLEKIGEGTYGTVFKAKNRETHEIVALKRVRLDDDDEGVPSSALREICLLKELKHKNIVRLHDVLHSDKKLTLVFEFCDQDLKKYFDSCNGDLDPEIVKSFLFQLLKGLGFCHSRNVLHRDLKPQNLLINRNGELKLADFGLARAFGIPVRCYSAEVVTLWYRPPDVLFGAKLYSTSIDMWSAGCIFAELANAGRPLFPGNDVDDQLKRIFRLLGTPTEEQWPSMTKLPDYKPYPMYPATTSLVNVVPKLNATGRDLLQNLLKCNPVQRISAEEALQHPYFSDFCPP
Sequence of Casein kinase I isoform gamma-2 (Homo sapiens) (P78368 whole entry, looked up, canonical isoform): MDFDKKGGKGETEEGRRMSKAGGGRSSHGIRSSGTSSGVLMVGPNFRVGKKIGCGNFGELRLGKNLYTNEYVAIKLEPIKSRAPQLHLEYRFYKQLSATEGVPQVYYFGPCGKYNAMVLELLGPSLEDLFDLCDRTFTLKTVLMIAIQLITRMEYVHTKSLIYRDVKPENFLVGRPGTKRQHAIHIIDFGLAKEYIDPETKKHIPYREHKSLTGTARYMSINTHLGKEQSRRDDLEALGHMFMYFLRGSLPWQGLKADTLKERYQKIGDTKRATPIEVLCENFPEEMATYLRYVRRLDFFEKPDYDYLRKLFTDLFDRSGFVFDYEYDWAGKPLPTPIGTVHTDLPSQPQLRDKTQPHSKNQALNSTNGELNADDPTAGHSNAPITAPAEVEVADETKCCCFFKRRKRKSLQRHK
Sequence of Cyclin-dependent kinase 1 (Homo sapiens) (P06493 whole entry, looked up): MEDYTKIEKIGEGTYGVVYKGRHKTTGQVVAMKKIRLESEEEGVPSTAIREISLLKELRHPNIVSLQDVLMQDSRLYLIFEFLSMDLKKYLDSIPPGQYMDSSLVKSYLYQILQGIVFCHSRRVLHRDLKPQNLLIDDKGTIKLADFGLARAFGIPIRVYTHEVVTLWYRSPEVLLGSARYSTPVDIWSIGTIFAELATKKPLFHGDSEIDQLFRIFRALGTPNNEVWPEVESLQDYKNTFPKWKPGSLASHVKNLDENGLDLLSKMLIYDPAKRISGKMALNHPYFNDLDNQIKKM
T1 sequence (P24864 whole entry, looked up): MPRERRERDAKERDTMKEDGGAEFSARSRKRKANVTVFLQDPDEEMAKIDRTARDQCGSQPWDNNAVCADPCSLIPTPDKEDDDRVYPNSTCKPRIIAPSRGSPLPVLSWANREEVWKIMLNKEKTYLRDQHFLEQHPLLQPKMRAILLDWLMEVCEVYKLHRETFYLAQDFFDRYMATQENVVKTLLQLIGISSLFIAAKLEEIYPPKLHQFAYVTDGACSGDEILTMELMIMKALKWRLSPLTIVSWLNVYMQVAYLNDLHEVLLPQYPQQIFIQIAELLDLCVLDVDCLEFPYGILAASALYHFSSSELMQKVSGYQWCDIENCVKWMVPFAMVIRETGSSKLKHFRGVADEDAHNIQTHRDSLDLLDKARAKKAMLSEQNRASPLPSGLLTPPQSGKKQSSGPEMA
T1 sequence (Q00526 whole entry, looked up): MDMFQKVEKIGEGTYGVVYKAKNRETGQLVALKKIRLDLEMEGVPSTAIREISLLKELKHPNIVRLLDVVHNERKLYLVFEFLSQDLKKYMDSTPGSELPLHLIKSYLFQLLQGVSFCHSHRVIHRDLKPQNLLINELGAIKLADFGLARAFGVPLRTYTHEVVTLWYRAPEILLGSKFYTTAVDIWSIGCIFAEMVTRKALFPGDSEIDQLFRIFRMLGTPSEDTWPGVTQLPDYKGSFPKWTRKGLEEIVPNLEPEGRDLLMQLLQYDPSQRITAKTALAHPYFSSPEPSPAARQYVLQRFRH
Sequence of Cyclin-dependent kinase 4 (Homo sapiens) (P11802 whole entry): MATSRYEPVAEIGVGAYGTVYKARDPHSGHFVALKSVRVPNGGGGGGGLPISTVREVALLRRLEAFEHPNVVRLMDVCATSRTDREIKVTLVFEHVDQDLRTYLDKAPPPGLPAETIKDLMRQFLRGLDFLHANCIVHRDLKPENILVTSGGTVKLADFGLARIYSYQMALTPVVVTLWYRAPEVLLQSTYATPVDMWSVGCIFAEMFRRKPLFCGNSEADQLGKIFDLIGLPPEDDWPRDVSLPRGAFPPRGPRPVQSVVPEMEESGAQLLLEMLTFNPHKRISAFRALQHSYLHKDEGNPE

Compound | inhibition [1] [%] | inhibition [2] [%] | inhibition [3] [%] | inhibition [4] [%] | inhibition [5] [%] | inhibition [6] [%] | inhibition [7] [%] | inhibition [8] [%] | inhibition [9] [%] | inhibition [10] [%] | inhibition [11] [%] | inhibition [12] [%] | inhibition [13] [%] | inhibition [14] [%] | inhibition [15] [%] | inhibition [16] [%] | inhibition [17] [%] | inhibition [18] [%] | inhibition [19] [%] | inhibition [20] [%]
Nc1ncc(-c2cccc(S(N)(=O)=O)c2)c2scc(-c3ccc(F)c(Cl)c3)c12 | 3.79 | 2.58 | 4.97 | 1.33 | 2.57 | 1.79 | 2.91 | 2.68 | 5.08 | -2.34 | -4.84 | 1.97 | 3.55 | 1.01 | 2.29 | -0.13 | 1.9 | 2.7 | -0.72 | 1.16
CCn1cc(-c2ccnc3[nH]ccc23)c(-c2cccc(NC(=O)Nc3ccc(OCc4ccccc4)cc3)c2)n1 | 1.8 | -0.46 | 0.79 | 0.04 | 0.38 | -0.95 | -1.61 | -0.54 | -2.22 | 0.47 | -2.23 | 1.32 | -0.47 | -0.05 | -0.93 | -2.8 | -4.5 | -0.56 | -2.09 | -0.94
COc1ccc2c(-c3ccnc(Nc4cccc(OC(F)(F)F)c4)n3)cnn2n1 | 7.44 | 4.96 | 6.47 | 5.27 | 41.2 | 11.1 | 60.1 | 14.8 | 57 | 3.19 | 20.3 | 3.8 | 18 | 5.51 | 36.3 | 9.65 | 14.6 | 95.4 | 98.3 | 13.2
CC1=C(C(=O)Nc2cc(Cl)c3[nH]ncc3c2)C(c2ccc(C(F)(F)F)cc2)CC(=O)N1 (stereo not given) | 3.61 | 1.59 | 2.92 | -0.73 | 1.81 | -0.94 | 9.38 | 2.4 | 7.57 | 2.08 | 0.3 | 2.42 | 3.48 | 0.48 | 1.62 | -4.7 | -0.24 | 1.17 | 4.84 | 1.15
c1ccc(COc2ccc(Nc3ncnc4ccc(-c5ccco5)cc34)cc2)cc1 | 0.91 | 0.33 | 1.68 | 0.19 | 2.26 | 1.69 | 1.48 | 0.66 | 2.25 | 0.53 | -1.75 | -0.08 | 2.95 | 0.18 | 1.53 | -2.29 | -1.6 | 0.31 | -0.79 | -0.79
Cc1ccc2c(-c3ccnc(Nc4ccccc4)n3)c(-c3ccc(F)cc3)nn2n1 | 36.6 | 7.8 | 51.5 | -0.23 | 1.56 | 2.27 | 0.79 | 2.35 | 5.57 | 2.45 | 2.55 | 6.51 | 6.75 | 0.32 | 2.21 | 3.66 | 5.2 | 2.31 | 2.23 | 1.04
COc1cc2ncn(-c3cc(OCc4ccccc4C(F)(F)F)c(C(=O)N(C)C)s3)c2cc1OC | 0.02 | -1.27 | 0.6 | 0.2 | 1.91 | 1.29 | -0.21 | -0.22 | 0.54 | 1.54 | -0.96 | 1.04 | 1.39 | 0.01 | -0.22 | -1.98 | -0.75 | -0.32 | 2.04 | 0.46
Cc1cccc2c1NC(=O)/C2=N\Nc1ccc(S(N)(=O)=O)cc1 | 2.46 | 0.83 | 1.98 | 0.2 | 2.23 | 1.45 | 3.8 | 2.45 | 3.99 | 2.34 | 2.03 | 3.28 | 5.14 | 0.68 | 2.95 | 5.03 | 10.7 | 1.48 | 2.98 | 1.44
COC(=O)Nc1nc2ccc(S(=O)(=O)c3ccc(NC(=O)Nc4cc(C(F)(F)F)ccc4F)cc3)cc2[nH]1 | 2.81 | 2.17 | 2.25 | 0.69 | 2.29 | 1.37 | 4.57 | 3.44 | 3.85 | 3.5 | -2.43 | 2.72 | 4.04 | 1.61 | 2.38 | 0.21 | 2.9 | 0.38 | 1.96 | 0.87
CCn1c(-c2nonc2N)nc2ccccc21 | 2.97 | 0.54 | 4.86 | -0.3 | 0.59 | 1.31 | 2.17 | 1.38 | 4.31 | 1.63 | 1.41 | 1.45 | 3.08 | 0.59 | 1.17 | 1.48 | 1.55 | 2.35 | 4.78 | 1.2
CCCN1CCC(c2ccc(Nc3nc(Nc4cc(F)ccc4C(N)=O)c4cc[nH]c4n3)c(OC)c2)CC1 | 72.7 | 35.4 | 79.8 | 1.73 | 6.31 | 1.78 | 0.94 | 7.06 | 11.8 | 4.1 | -1.93 | 7.7 | 25.7 | 2.09 | 6.47 | 4.48 | 17.9 | 59.1 | 93.8 | 3.2
O=C(O[C@H]1CN[C@H](C#Cc2cc3ncnc(Nc4ccc(Cc5ccccc5)cc4)c3s2)C1)N1CCOCC1 | 2.93 | 2.83 | 0.75 | 0.31 | 1.96 | 0.69 | 0.19 | 1.15 | 1.72 | -2.04 | -1.05 | 0.77 | 1.9 | 0.05 | 1.12 | -3.24 | -1.41 | 0.36 | -0.46 | 0.27
COC(=O)c1sc(-n2cnc3cc(OC)c(OC)cc32)cc1OCc1ccccc1C(F)(F)F | 4.73 | 3.9 | 2.94 | -0.15 | 1.15 | 1.51 | 3.81 | 4.73 | 8.33 | 3.47 | -1.85 | 2.28 | 3.18 | 1.35 | 2.46 | -2.2 | 5.15 | 1.6 | 2.65 | 0.11
